# Compound activity as filed in PubChem.
# This excerpt belongs to a sample that is enriched for hits.
# DT40 TDP1 no CPT: qHTS for Inhibitors of human tyrosyl-DNA phosphodiesterase 1 (TDP1): qHTS in cells in absence of CPT. DT40 Tdp1-/- hTDP1 cells, no CPT, ATP luminescence, 48 h. Potency, µM (titrated, usually from 46.2 µM), actives largely listed as inhibitors. actives 15% (n = 420,000); also: nearly all actives have a fitted effect of over 55% in size
#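 Readout: luminescence from CellTiter-Glo after 30 min in the dark at RT. Cells: DT40 Tdp1-/- with stable hTDP1, 400/well. Exposure: compounds alone, ≥48 hr, 37 °C.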
# HT1080 IDH1KD tx: toxicity to HT-1080 IDH1 knockdown cells (counter line). actives 2% (n = 360,000). Potency, µM (titrated, usually from 46.1 µM), usual class: cytotoxic. HT-1080 IDH1 knockdown viability, ATP luminescence, 48 h
#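 Cytotoxicity counter-line: IDH1KD HT-1080, 48 h, CellTiter-Glo. Curves classed by r2, magnitude and activity.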
# 12-LOX inh: inhibitors of human 12S-lipoxygenase ALOX12. P18054. purified 12hLO, xylenol orange hydroperoxide absorbance. Potency, µM (highest dose often 108 µM), most hits filed as inhibitors. actives 1.1% (n = 580,000)
# Target sequence (P18054 whole entry, looked up): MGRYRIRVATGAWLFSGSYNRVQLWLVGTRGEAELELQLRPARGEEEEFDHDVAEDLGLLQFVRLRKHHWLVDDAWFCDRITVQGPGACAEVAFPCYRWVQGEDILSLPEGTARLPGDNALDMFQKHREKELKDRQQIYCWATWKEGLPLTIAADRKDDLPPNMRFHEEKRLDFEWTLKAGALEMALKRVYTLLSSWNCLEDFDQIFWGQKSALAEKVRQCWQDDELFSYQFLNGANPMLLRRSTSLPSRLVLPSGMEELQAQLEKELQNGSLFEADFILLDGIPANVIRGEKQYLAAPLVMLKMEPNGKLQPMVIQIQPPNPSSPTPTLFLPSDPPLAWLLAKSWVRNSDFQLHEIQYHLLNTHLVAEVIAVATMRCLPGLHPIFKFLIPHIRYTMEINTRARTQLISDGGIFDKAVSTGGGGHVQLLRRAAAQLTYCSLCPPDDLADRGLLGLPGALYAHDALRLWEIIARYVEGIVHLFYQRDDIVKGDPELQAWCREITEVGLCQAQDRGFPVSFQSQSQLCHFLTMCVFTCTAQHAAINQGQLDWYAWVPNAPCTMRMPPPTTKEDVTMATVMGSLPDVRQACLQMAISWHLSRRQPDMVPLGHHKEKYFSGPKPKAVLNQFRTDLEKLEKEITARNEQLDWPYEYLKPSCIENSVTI
#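 Hydroperoxide product was detected by ferrous iron/xylenol orange as the 573 to 405 nm absorbance ratio. Arachidonic acid at 40 uM (final) was turned over for 30 min at room temperature by 150 nM human 12hLO, pH 7.0 Hepes buffer, after 15 min compound preincubation.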
# IL-1B inflam inh: inhibitors of inflammasome signaling (IL-1 beta secretion). THP-1 LPS/ATP IL-1B secretion, AlphaLISA, 16 h; hits give low values. activity change, % at 57.5 µM. actives 4.7% (n = 360,000). AID 743279; in the data active = activity change below about -50%; inconclusive = mostly about -30% to -49%
#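 THP-1 cells pretreated 1 hr with compounds (up to 57.5 uM final), then stimulated with LPS (250 ng/mL final) plus ATP (1.25 mM final); secreted IL-1B measured by AlphaLISA after 16 hr, decreased signal indicating inhibition.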
# HT1080-NT tox: kills 2HG-producing HT-1080-NT fibrosarcoma cells; HT-1080-NT fibrosarcoma viability, CellTiter-Glo ATP luminescence, 48 h; Potency, µM (highest dose often 46.1 µM), actives largely listed as cytotoxic; actives 1.6% (n = 360,000);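 also: NT is the 2HG producing partner of a matched IDH1 knockdown line; nearly all actives have a fitted effect of over 55% in size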
#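 Viability of the 2HG-overproducing fibrosarcoma line after 48 hours of compound exposure at 37 degrees C was determined by luminescence with CellTiter-Glo, and concentration-effect curves were then fitted and categorized.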
# TDP1 cell CPT: growth inhibition of DT40 Tdp1-/-;hTDP1 cells with camptothecin (screen for TDP1 inhibitors); chicken DT40 Tdp1-/-;hTDP1 cells + 20 nM CPT, ATP luminescence, 48 h; Potency, µM (titrated, usually from 46.2 µM), usual class: inhibitors; actives 12% (n = 420,000); AID 686979; also: nearly all actives have a fitted effect of over 55% in size
#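 Chicken DT40 Tdp1-/- cells complemented with human TDP1, 400 cells/well, exposed to compounds plus 20 nM camptothecin for at least 48 h at 37 C; viability read as ATP content by CellTiter-Glo luminescence.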
# Hits are given with their value; i = inactive; ? = inconclusive; nt = no result given; [ ] = dose if it differs, or a comment. Unless noted, calls follow the shape of the dose curve; as a rule, active = well fitted curve in the direction sought with a large enough effect; inconclusive = small, poorly fitted or top-dose-only effect, or another doubt; inactive = no such curve, though single readings can be large; an effect the other way counts as inactive or inconclusive.
SMILES,DT40 TDP1 no CPT,HT1080 IDH1KD tx,12-LOX inh,IL-1B inflam inh,HT1080-NT tox,TDP1 cell CPT
COC(=O)c1cc(S(=O)(=O)Nc2cccc(OC)c2)cn1C,23µM,i,i,i,i,?
CCOc1cccc(/C=N/NS(=O)(=O)c2ccc(C)c([N+](=O)[O-])c2)c1O,i,i,i,i,i,i
COc1ccc(-c2cc(C(F)(F)F)nc(SCCC(=O)NCc3ccccc3)n2)cc1,18µM,i,i,i,i,?
O=C(CCS(=O)(=O)c1ccc(F)cc1)Nc1nc(-c2ccccn2)cs1,7.31µM,i,i,?,i,8.2µM
COc1cccc(-c2nn(C)c3sc(C(=O)NCCc4ccc(Cl)cc4)cc23)c1,?,nt,i,nt,nt,?
O=C(COC(=O)c1ccc(N2CCCC2=O)cc1)c1ccc2c(c1)CCC2,nt,nt,i,nt,nt,nt
Fc1ccccc1NC(=S)Nc1ccc(Br)cc1,23µM,i,i,-58,i,15µM
O=c1[nH]nc(Cc2ccc(Cl)cc2Cl)c2ccccc12,i,i,i,i,i,i
COc1ccc(NC(=O)CN(C)CC(=O)Nc2sc3c(c2C(N)=O)CCC3)cc1,?,i,i,i,i,20.6µM
CCN(C(=O)C1CC1)C1CCCCC1,nt,nt,i,nt,nt,nt
O=C(NCCc1ccc(Cl)cc1)c1cccn1-c1nnc(N2CCCC2)s1,?,nt,i,nt,nt,23.1µM
COc1cccc(CN2CCC(N(CCc3ccccc3)Cc3ccccc3)CC2)c1OC,29.1µM,?,?,-61.7,?,?
COc1ccc(Nc2ncnc3sc(-c4ccccc4)cc23)cc1,?,i,?,i,i,i
CCN(Cc1ccncc1)C(=O)c1cc(=O)c2ccccc2o1,nt,nt,i,nt,nt,nt
Cc1nn(-c2ccccc2)c(C)c1CCC(=O)N1CCN(S(=O)(=O)c2ccc(F)cc2F)CC1,nt,nt,i,nt,nt,nt
CCN(CC)C(=O)[C@H]1C[C@H](CC(=O)NCc2cccc(C(F)(F)F)c2)C(=O)N2CCc3c([nH]c4cc(CCC(=O)N(C)C)ccc34)[C@]12C,?,i,i,i,i,?
COc1cc(CNn2cnnc2)ccc1OCc1ccccc1F,nt,nt,i,nt,nt,nt
CC(=O)c1ccc(N2CCN(C(=O)c3ccco3)C(C)C2)c(F)c1 (centres undefined),25.9µM,i,?,i,i,?
O=C1CCCc2nc(N3CCN(C(c4ccccc4)c4ccccc4)CC3)ncc21,20.6µM,i,i,i,i,16.4µM
COc1ccc2[nH]c(C)c(CCNC(=S)Nc3cc(C)cc(C)c3)c2c1,?,i,?,i,i,?
Cc1c(C#N)c(NC(=O)CCl)n(Cc2ccccc2)c1C,2.6µM,1.6µM,i,-57,?,2.6µM
COCCn1c(C)cc(C(=O)COC(=O)c2ccccc2Br)c1C,?,i,i,i,i,i
COc1cccc(N2CC(=O)N(c3cccc(OC)c3)CC2=O)c1,i,i,i,i,i,i
COc1ccc(CC(N)c2csc(Nc3cc(NCCCO)ncn3)n2)cc1 (centres undefined),?,?,i,-57,i,?
O=C(Nc1c(NC2CCCC2)c2ccccc2oc1=O)c1ccccc1F,nt,nt,i,nt,nt,nt
SMILES,DT40 TDP1 no CPT,HT1080 IDH1KD tx,12-LOX inh,IL-1B inflam inh,HT1080-NT tox,TDP1 cell CPT
Cc1ccc(NC(=O)c2ccccc2N2C(=O)C3C4C=CC(C5CC45)C3C2=O)cc1C (centres undefined),?,i,?,i,i,20.6µM
CCN1CCn2c3c(c4cc(Cl)ccc42)CCCC31 (centres undefined),?,?,?,i,i,?
COc1ccc(NC(=O)CSc2nc(-c3cc(OC)c(OC)c(OC)c3)[nH]c2-c2ccc(F)cc2)cc1,23µM,nt,i,nt,nt,?
Cc1[nH]c(-c2ccc3c(c2)OCO3)nc1C(=O)O,18µM,?,i,i,?,10µM
COc1cccc(/C=N/Nc2nc(Nc3ccc([N+](=O)[O-])cc3)nc(N3CCCC3)n2)c1O,5.8µM,3.3µM,i,i,9.2µM,8.2µM
COc1ccccc1NS(=O)(=O)c1ccc(-c2cnc(C3CC3)o2)cc1,0.92µM,0.731µM,i,i,?,0.731µM
CCOC(=O)N1CCN(S(=O)(=O)c2ccc(Br)s2)CC1,13µM,i[9.24 µM],i,i,i,?
Cc1ccc(C)c(CSc2cn(CC(=O)N3CCCCCC3)c3ccccc23)c1,i,nt,i,nt,nt,i
CC(C)c1ccccc1NC(=O)Cn1c(-c2ccccc2Cl)nc2ccccc21,i,i,i,i,i,i
COc1ccc(/C=N/NC(=O)CC#N)cc1Oc1nc(Cl)ncc1F,?,i,i,i,i,i
Oc1ccc(C[C@H]2CN([C@@H](Cc3cccc(O)c3)CN3CCC[C@@H]3CN3C(=S)NC[C@@H]3Cc3ccccc3)C(=S)N2CC2CCCCC2)cc1,2.91µM,23.1µM,?,i,18.4µM,3.66µM
OC[C@H]1O[C@@H](c2nc(-c3ccccc3Br)no2)[C@H](O)[C@@H]1O,6.5µM,15µM,i,i,10µM,0.52µM
CCCc1cc(=O)[nH]c(SCC(=O)NC(=O)OCC)n1,i,i,i,i,i,i
CCc1nnc(NS(=O)(=O)c2ccc(NC(=S)NC(=O)c3ccc(F)cc3)cc2)s1,i,i,22.4µM,i,i,i
CC(C)C[C@@H](CN1CCCC1CN1C(=S)NC[C@@H]1Cc1ccc(O)cc1)N1C[C@H](Cc2ccc(O)cc2)N(CC2CCCCC2)C1=S (some centres undefined),15µM,?,?,-87,18µM,21µM
CN(C)c1nc(OCCNC(=O)COc2ccccc2Cl)nc(N(C)C)n1,10µM,i,i,i,i,?
COc1cccc(S(=O)(=O)N2CCCC(CN3CCOCC3)CC2)c1 (centres undefined),nt,nt,i,nt,nt,nt
Cc1cn(-c2cc(C(=O)Nc3ccc(C)c(NC(=O)C(=O)c4c[nH]c5ccccc45)c3)cc(C(F)(F)F)c2)cn1,7.31µM,?,i,i,?,8.2µM
Nn1c(SC(C(=O)N2CCCCC2)c2ccccc2)nnc1-c1ccccc1F (centres undefined),nt,nt,i,nt,nt,nt
CC(C)c1cc(C(=O)N2CCCC(CCC(=O)N3CCN(c4ccccn4)CC3)C2)no1 (centres undefined),23µM,i,i,i,i,23µM
CCCCN1C(=O)C(CC(=O)NC(C)(C)CC)Sc2ncccc21 (centres undefined),nt,nt,i,nt,nt,nt
Cc1ccc2nc(-c3ccc(NC(=O)CN4C(=O)NC(C)(c5ccc(OC(F)F)cc5)C4=O)cc3)sc2c1 (centres undefined),23µM,?,i,i,?,15µM
